Results as given in PubChem BioAssay.

target: Fibroblast growth factor 2 (Homo sapiens) (UniProt P09038); test: basic fibroblast growth factor binding to printed compounds – biochemical, small-molecule microarray, 635/667 nm fluorescence, primary screen (AID 1133); conditions: FGF2, fluorescence 635/667, higher = more signal
Sequence (P09038 whole entry, looked up): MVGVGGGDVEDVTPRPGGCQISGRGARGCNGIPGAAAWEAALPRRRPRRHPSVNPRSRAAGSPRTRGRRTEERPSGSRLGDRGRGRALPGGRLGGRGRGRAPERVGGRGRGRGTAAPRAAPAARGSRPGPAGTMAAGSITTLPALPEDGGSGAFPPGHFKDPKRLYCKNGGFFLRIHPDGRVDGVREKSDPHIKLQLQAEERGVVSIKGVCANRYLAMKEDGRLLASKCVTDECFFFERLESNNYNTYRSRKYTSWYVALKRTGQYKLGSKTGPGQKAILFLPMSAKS

**Q.** For COC(=O)C[C@H]1O[C@@H](CCc2ccccc2)[C@@H](C)[C@@H]1[Si](C)(C)c1ccc(OC)cc1, which composite z-score is on record?
**A.** -0.187

**Q.** With CC(=CC1CCCCC1)[C@@H](NC(=O)c1cccnc1)c1ccc(-c2ccccc2)cc1 as the compound, how does the composite z-score read?
**A.** -0.741

**Q.** For [N-]=[N+]=Nc1ccccc1C[C@]1(C(=O)NCC(O)CO)N=C(c2ccc(OCCCO)cc2)O[C@H]1c1ccccc1 (stereo partly specified), which composite z-score is on record?
**A.** -0.839

**Q.** For COCC(=C=CC[C@H](O)c1cccc(OCCO)c1)CCO, which composite z-score is on record?
**A.** 0.131

**Q.** How did the composite z-score turn out when COC(=O)[C@H](Cc1ccccc1)N[C@H](/C=C/C1CC1)[C@@H](O)Cc1ccccc1 was run?
**A.** 0.123

**Q.** For C=CCOC(=O)[C@H]1[C@@H]2C(=O)O[C@@H](c3ccccc3)[C@@H](c3ccccc3)N2[C@@H](c2ccc(OCCOC(=O)[C@@H]3C[C@@H]4C(=O)N5CCC[C@H]5C(=O)N4[C@@H]3c3cccc(OCCO)c3)cc2)[C@]12C(=O)Nc1ccc(I)cc12, which composite z-score is on record?
**A.** 1.4

**Q.** COCC(=C=CC[C@@H](O)c1ccc(OCCO)cc1)C[C@@H](O)c1ccccn1 was tested. Which composite z-score did it give?
**A.** 0.249

**Q.** How did the composite z-score turn out when COc1ccc([Si](C)(C)[C@@H]2[C@@H](CCO)O[C@]3(C(=O)N(Cc4cccc(N5CCOC5=O)c4)c4ccccc43)[C@H]2C)cc1 was run?
**A.** 0.568

**Q.** How did the composite z-score turn out when [N-]=[N+]=Nc1ccccc1[C@H]1OC(c2ccc(OCCCO)cc2)=N[C@@]1(Cc1ccccc1)C(=O)N1CCOCC1 was run?
**A.** 1.66

**Q.** CN1C(=O)C2C=CC(C(O)C=Cc3ccc([N+](=O)[O-])cc3)N(Nc3ccccc3)C2C1=O (stereo unspecified) was tested. Which composite z-score did it give?
**A.** 0.028

**Q.** For C#CCOc1ccc(C[C@@H](C(=O)OC)N(CC#C)[C@@H](/C=C/C2CC2)[C@H](O)Cc2ccccc2)cc1, which composite z-score is on record?
**A.** -0.768
